D1 ag – Allosteric Agonists of the Human D1 Dopamine Receptor: qHTS | AID 504660, 2011 | HEK293 T-REx D1 cells, calcium flux, agonist mode | activation, % at 2 µM | 360,000 tested, 1% active; also: 0% is about no effect
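Inducible HEK293 T-REx D1 cells, force-coupled to calcium signalling, were plated at 4000 cells/well with tetracycline and held overnight at 30 C. After no-wash calcium dye loading, compound-evoked calcium rise over 180 s flagged agonists.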
TRHR agonist – qHTS for Small Molecule Agonists and Allosteric Enhancers of Human TRH Receptor: Primary Screen for Agonists; 360,000 tested, 0.18% active; activation, % at 2 µM; TRHR cells, calcium flux fluo-8, FDSS agonist mode; AID 493084, 2011; Thyrotropin-releasing hormone receptor (Homo sapiens), P34981; also: 0% is about no effect
Target sequence (P34981 whole entry, looked up): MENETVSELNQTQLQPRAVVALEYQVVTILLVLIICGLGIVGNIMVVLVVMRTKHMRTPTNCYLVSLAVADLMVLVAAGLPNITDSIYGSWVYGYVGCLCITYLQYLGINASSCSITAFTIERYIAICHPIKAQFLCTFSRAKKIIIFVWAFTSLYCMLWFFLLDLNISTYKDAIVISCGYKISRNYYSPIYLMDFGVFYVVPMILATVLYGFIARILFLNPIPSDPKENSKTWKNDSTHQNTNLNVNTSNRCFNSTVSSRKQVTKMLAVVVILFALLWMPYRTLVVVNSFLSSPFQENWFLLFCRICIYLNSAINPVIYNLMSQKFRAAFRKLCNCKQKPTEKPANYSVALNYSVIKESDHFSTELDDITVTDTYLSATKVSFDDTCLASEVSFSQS
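Steps: seed TRHR cells overnight; add fluo-8 no-wash Ca dye, RT 30 min–1.5 h; record 10 s baseline; pin-transfer compounds; monitor fluorescence 1 cycle/s for the agonist window. Calcium increases flag candidate agonists.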
D1 potentiator – Potentiators of Human D1 Dopamine Receptor: qHTS. D(1A) dopamine receptor (Homo sapiens), P21728. HEK293 TREx D1 cells, calcium flux, dopamine EC20 potentiation. potentiation, % at 10 µM. 360,000 tested, 0.036% active. AID 504651, 2011; in the data active = potentiation above about 30%; also: 0% is about no effect
TRHR enhancer – qHTS for Small Molecule Agonists and Allosteric Enhancers of Human TRH Receptor: Primary Screen for Enhancers | AID 493056, 2011 | 360,000 tested, 0.66% active | Thyrotropin-releasing hormone receptor (Homo sapiens), P34981 | enhancement, % at 2 µM | TRHR cells, fluo-8 calcium fluorescence, EC20 TRH enhancement; in the data active = enhancement above about 30%; also: 0% is about no effect
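Enhancer read-out: after compound pinning and an initial kinetic agonist-mode read, an EC20 of TRH (10 nM final) was injected and fluo-8 calcium signal (Ex 480/Em 530) followed at 1 s/cycle for 100 cycles in TRHR-expressing cells.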
GRP78 ERSR act – qHTS for Inducers of the Endoplasmic Reticulum Stress Response (ERSR) in Human Glioma: qHTS. U87-MG GRP78 promoter luciferase reporter, 16 h. Potency, µM, for inactives: at the top dose activation, actives largely listed as activators. 420,000 tested, 0.02% active; active = well fitted activation curve with a large enough effect; also: potency is read from the fitted curve at half-maximal effect; series mostly up to about 76 µM; % of control where 0% means no effect; nearly all actives have a fitted effect of over 35% in size
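Stably transfected U87-MG human glioma cells carrying a GRP78-based luminescent sensor were seeded at 1000 cells/well, pin-dosed with compounds and incubated 16 h. Luciferase reagent was then added, and end-point luminescence was read after 10 min at room temperature.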
D1 antag – Antagonist of Human D 1 Dopamine Receptor: qHTS. HEK293 TREx D1 cells, calcium flux, dopamine EC80; stronger effect = lower value. activity change, negative = inhibition, % at 10 µM. AID 504652, 2011. 360,000 tested, 3.2% active; in the data active = activity change below about -30%; also: % is scaled to controls: 0 for no effect and ±100 for the full control effect
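Calcium flux readout: force-coupled, inducible Hek293 Trex D1 line, cells induced overnight at 30 C with tetracycline, dye-loaded 30–90 min at RT. Antagonism scored against EC80 dopamine challenge given 180 s after compound.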
* hit, by the source's call; nt = no result shown. Rows were chosen to be rich in hits. Some 4% of all compounds tested hit in one or more screens of this group. Rule as the data show it, unless noted: active = activation above about 30%; inactive = the rest.

SMILES | D1 ag | TRHR agonist | D1 potentiator | TRHR enhancer | GRP78 ERSR act | D1 antag
COc1ccc(NS(=O)(=O)c2ccc(N3CCCC3)c(N)c2)cc1 | 38.0* | -0.9 | -5.5 | 8.4 | 0.4% | -5.7
O=C(c1ccc([N+](=O)[O-])o1)N1CCN(c2nc3c(F)cc(F)cc3s2)CC1 | 3.1 | 0.4 | -7.1 | -1.6 | -1.6% | -30.6*
Nc1c(-c2nc(-c3ccc4c(c3)OCO4)cs2)c2ccccn2c1C(=O)c1ccccc1 | 0.2 | 1.4 | 0.7 | 18.5 | nt | -40.9*
O=C(COC(=O)c1ccc(O)cc1)Nc1cc(S(=O)(=O)N2CCOCC2)ccc1Cl | 10.4 | 1.9 | -3.5 | -1.6 | -0.6% | -4.1
Cc1ccc2c(c1)C(O)(C1COC(C)(C)CC1=O)C(=O)N2C (configuration not stated) | -0.9 | -1.4 | 0.2 | -4.7 | -1.8% | -10.5
O=C(NCCCc1ccccc1)C1CCC(=O)N(Cc2ccc(Cl)cc2)C1 (configuration not stated) | 6.0 | -0.1 | -2.8 | -8.2 | 1.6% | -41.5*
CC1CCc2c(sc3nnn(Cc4ccc(F)cc4)c(=O)c23)C1 (configuration not stated) | 2.6 | 1.2 | -2.1 | 1.6 | -4.0% | -44.5*
N#C/C(=C/c1ccc(-c2ccc(S(=O)(=O)N3CCOCC3)cc2)o1)C(=O)NC1CC1 | nt | nt | nt | nt | -2.0% | nt
CCOC(=O)C1CCN(C(=O)c2[nH]c3ccc(OC)cc3c2C)CC1 | 2.3 | -1.9 | 0.6 | -2.8 | -2.8% | -67.3*
C(#Cc1ccc(C#CCN2CCCC2)cc1)CN1CCCC1 | 8.5 | 1.0 | -4.2 | -14.3 | -2.2% | -32.3*
CC(=O)c1cccc(NC(=S)NCc2ccco2)c1 | 3.2 | 0.5 | 0.2 | 0.2 | 0.1% | -2.6
Fc1ccc(CNc2nc(-c3cccnc3)nc3ccccc23)cc1 | 1.1 | 3.1 | 7.5 | 0.9 | -5.9% | 7.8
CC1(C)CC(N=c2cc(-c3ccccc3)oc3ccc(Cl)cc23)CC(C)(C)N1 | 67.4* | -0.4 | -10.6 | -3.0 | 5.9% | -68.8*
CN(C)S(=O)(=O)c1cccc(NC(=O)COC(=O)COc2ccc(Br)cc2)c1 | 6.9 | -0.2 | -7.5 | -2.2 | 2.7% | -13.4
C/C(CC(=O)Nc1c(Cl)cccc1C(F)(F)F)=N\NC(=O)c1cnccn1 | nt | nt | nt | nt | -0.7% | nt
c1ccc2c(c1)OCCOCCOCCOCCOCCOc1ccccc1OCCOCCOCCO2 | 21.7 | 1.8 | -3.2 | -7.1 | -3.4% | -35.7*
CCc1ccccc1-n1c(SCC(=O)NC)nnc1-c1ccco1 | 9.7 | -0.6 | -1.1 | 0.5 | -0.7% | -37.3*
CCOC(=O)c1c(P(=O)(N2CCOCC2)N2CCOCC2)noc1N | 2.1 | 0.6 | -3.6 | -4.2 | -3.7% | 3.8
CN1CCN(S(=O)(=O)c2ccc(NC(=O)c3cccs3)cc2)CC1 | 1.1 | -0.3 | -3.4 | 2.1 | -0.9% | 5.0
CC(C)Oc1ccc(/C=C/C(=O)NCC2COc3ccccc3O2)cc1 (configuration not stated) | 6.5 | 0.5 | -0.7 | -1.7 | -0.8% | -91.4*
CCCCc1ccc(NC(=S)Nc2ccc(Nc3ccc(OC)cc3)cc2)cc1 | 0.7 | -0.1 | -12.5 | -5.8 | 3.4% | -2.6
COc1ccc(NC(=O)Nc2cccc(C(F)(F)F)c2)cn1 | 17.6 | 1.0 | 4.8 | 0.8 | -2.9% | -30.3*
C/C(=N\NC(=O)c1cc(Br)ccc1O)c1cccs1 | 31.6* | 0.4 | -8.2 | -0.3 | -6.6% | -12.1
Cc1cccc(C2(c3cccc(C)c3)CC2C(=O)Nc2ccc([N+](=O)[O-])cc2O)c1 (configuration not stated) | 12.1 | 0.2 | -5.2 | -5.6 | -8.0% | -33.3*
CC(C)C(=O)Nc1c(C(=O)N2CCN(c3ccccc3F)CC2)oc2ccccc12 | -0.7 | -0.4 | 4.0 | -20.7 | 2.1% | 3.8
SMILES | D1 ag | TRHR agonist | D1 potentiator | TRHR enhancer | GRP78 ERSR act | D1 antag
Cc1c(C(=O)Nc2ccc(S(=O)(=O)Nc3ncccn3)cc2)oc2ccc(F)cc12 | 1.1 | -0.3 | 0.8 | 4.4 | -3.1% | 2.1
Cc1cc(N2CCN(C)CC2)nc2ccc(NC(=S)NC3CC3)cc12 | 1.4 | 0.5 | -4.2 | 3.0 | 1.7% | -8.0
CCN1C=C(Cc2ccc(F)cc2)C2=C(C1)C(c1ccc(F)cc1)C(C#N)=C(N)O2 (configuration not stated) | 1.9 | 0.2 | -6.2 | -0.1 | -5.2% | -55.4*
CC1Cc2ccccc2N1C(=O)CN1C(=O)NC(C)(c2ccc3c(c2)OCCO3)C1=O (configuration not stated) | 37.7* | 7.4 | 4.8 | 4.7 | -5.6% | 12.1
Cc1ccc(C2C(C(=O)O)c3ccccc3C(=O)N2C)c(C)c1 (configuration not stated) | 1.7 | 0.4 | 2.3 | -1.9 | -4.6% | -39.8*
CC(C)C[C@H](NC(=O)Nc1cccc(Br)c1)C(=O)O | 6.6 | 0.2 | 2.9 | 2.9 | -2.3% | 8.7
Cc1cccc(Cl)c1OCCN1CCCC1 | 0.6 | 1.8 | -6.2 | -0.3 | -2.4% | -40.8*
CC(Sc1nnc(COc2ccc3ccccc3c2)n1C)C(=O)O (configuration not stated) | 1.0 | 0.0 | 0.7 | -4.1 | -0.4% | -10.8
Cc1ccc(-c2nnc(Nc3ccc(Cl)c(Cl)c3)c3ccccc23)cc1S(=O)(=O)NCCO | 5.8 | -1.9 | -1.6 | 8.1 | -4.0% | -49.2*
O=C(Nc1cccc(-n2cccn2)c1)C1CCCN(Cc2cc3ccccc3[nH]2)C1 (configuration not stated) | 11.7 | 0.6 | -3.8 | 6.9 | 6.3% | -26.0
O=C(/C=C/c1ccc(F)cc1)NC(=S)N1CCOCC1 | 2.3 | -0.5 | -2.6 | 37.2* | 6.6% | -16.9
CC(=O)N1CCN(c2ccc(NC(=O)c3ccco3)cc2Cl)CC1 | 3.6 | 0.8 | -2.5 | 0.8 | 0.2% | -9.8
Nc1c(-c2ccc(Cl)cc2)cnn1C1CCS(=O)(=O)C1 (configuration not stated) | 11.4 | -1.0 | -9.6 | -5.6 | 1.3% | -30.2*
O=C(CSc1nc2nc3c(cc2c(=O)n1-c1ccccc1)CCCC3)Nc1ccccc1 | 3.3 | 0.9 | -7.5 | -1.2 | -0.5% | -9.9
CC(C)c1ccc(C2/C(=C(/O)c3ccccc3)C(=O)C(=O)N2CCCN2CCOCC2)cc1 (configuration not stated) | 3.6 | -1.6 | -1.9 | 18.3 | -3.0% | -3.7

High-throughput results from PubChem.
